Measured values as given in ChEMBL document CHEMBL4513216, “Probing the Open Global Health Chemical Diversity Library for Multistage-Active Starting Points for Next-Generation Antimalarials” (ACS Infect Dis, 2020).
Out of some 69,000 compounds screened, about 8,600 (12%) showed an effect of 50% or more. For the sample, strong results were picked, then their nearest neighbours and some compounds at random.

test system: Plasmodium berghei; test: Screen against P. berghei liver stage (PbLuc), transformed with Luciferase, at 10uM; format: functional, HepG2; conditions: tested at 10 uM

Row | SMILES | INHIBITION [%]
1 | Cc1nonc1OCCNC(=O)COc1ccc(F)cc1F | 7.92
2 | Cc1nn(C)c(C)c1C1CCCN1CC(=O)NC(C1CC1)C1CC1 (stereo unspecified) | 25.7
3 | CC(=O)N1CCC(c2nc3ccc(-c4cccc(F)c4)cn3n2)CC1 | 79.2
4 | CCc1ncc(CN2CCC(O)(c3ccccc3F)CC2)cn1 | 18.2
5 | CS(=O)(=O)N1CCC2(COCc3cnc(-c4ccccc4)nc32)C1 (stereo unspecified) | -69.9
6 | COc1ccc(CN(C)Cc2c(C)noc2C)c(Cl)c1OC | 14.3
7 | CS(=O)(=O)N1CCCC12CCCN(C(=O)c1ccnnc1)C2 (stereo unspecified) | 26.4
8 | CC(=O)N1CCC(C(=O)NC(C)c2cccc(OC(F)F)c2)CC1 (stereo unspecified) | 58.3
9 | CC1CCCCN1c1nc2c(c(=O)[nH]1)CCN(Cc1ccccc1O)C2 (stereo unspecified) | 23.4
10 | CCc1cc(NC2CCS(=O)(=O)C2)nc(N2CCCCC2)n1 (stereo unspecified) | 52.6
11 | CN(C)[C@@H]1CN(Cc2ccco2)C[C@@H]2CCCO[C@@H]21 | -2.27
12 | NC(=O)C(CNC(=O)CCc1ccccc1)Cc1ccc(F)cc1 (stereo unspecified) | 33.4
13 | Cc1cc(CN2CCc3cncnc3C2)on1 | -40.5
14 | O=C(c1ccco1)N(CC(F)(F)F)C1CCCOC1 (stereo unspecified) | 9.16
15 | CCO[C@H]1C[C@@H](O)C12CCN(C1CCN(c3ccccc3)CC1)CC2 | 25.8
16 | COc1cc(C(=O)NS(=O)(=O)c2cncc(Br)c2)cc(OC)c1C | -4.68
17 | CC(C)c1cc(NC(=O)CN2CCCC2Cn2cccn2)on1 (stereo unspecified) | 19.5
18 | COc1ccccc1S(=O)(=O)N1CCN(C)[C@@H]2CS(=O)(=O)C[C@@H]21 | 39.6
19 | CCOc1ccc(CNC(=O)c2cnc(OC)nc2)cc1 | 52.7
20 | CN(C)S(=O)(=O)N1C[C@H]2CCC[C@@]2(COCC2CCOCC2)C1 | 40.8
21 | CC(NC(=O)c1cc(-c2cccc(Cl)c2)no1)C(=O)N1CCCC1 (stereo unspecified) | 86.9
22 | Fc1ccc(C(NCc2nnc(C3CC3)o2)C2CCC2)cc1 (stereo unspecified) | 23.9
23 | Cc1nc(C)c(CN2CCOC[C@H](Oc3ccc(S(C)(=O)=O)cc3)C2)s1 | 26.4
24 | CCn1c(NCc2ccccc2)nc2c(C)nn(C)c2c1=O | 33.3

Row | SMILES | INHIBITION [%]
25 | O=C(O)c1cccc(N2CCC(Oc3cccc(F)c3)CC2)n1 | 35
26 | Cc1ccc(N2CCCC(NCc3nnc4n3CCCC4)C2=O)cc1 (stereo unspecified) | -76.95
27 | CC(C)c1nc2cc(NC(=O)c3n[nH]c4c3CCC4)ccc2n1C | 62.2
28 | Oc1nnc(-c2cccs2)c2sc(N3CCCC3)nc12 | 47.7
29 | CC(C)CN(CC(O)c1ccc(F)cc1)C(=O)c1csnn1 (stereo unspecified) | -3.48
30 | O=C([C@@H]1C[C@H]2[C@H](CCN2Cc2nccs2)O1)N1CCOCC1 | -1.53
31 | O=S(=O)(CC1CCCCO1)Nc1cnn(CC(F)F)c1 (stereo unspecified) | 9.76
32 | O=c1[nH]nc2nc(N3CCSCC3)ccn12 | 9.96
33 | COc1cc(OC)cc(C2NC(=O)CN2Cc2ccc(Br)cc2)c1 (stereo unspecified) | 45.6
34 | Cc1ccc2[nH]c(CN(C)Cc3n[nH]c4c3CCC4)nc2c1 | -30.5
35 | CSc1ccc(OCCN2CCC(n3cncn3)CC2)cc1 | 27.6
36 | Cc1ccc(S(=O)(=O)NC[C@H]2OC[C@@H](NCc3cccs3)[C@@H]2O)cc1 | 52.5
37 | Cc1ccc(CN2C[C@@H]3C[C@H](C(=O)NCc4cccnc4)[C@H](C2)O3)cc1 | 42.3
38 | Cc1ncsc1C(=O)NCc1cccnc1N(C)CCc1ccccn1 | 52.5
39 | CSc1ccc(CN(C(=O)c2cc[nH]n2)C2CC2)cc1 | 59.1
40 | COc1ccc(C(=O)N2C[C@@H]3CC[C@H]2CN(C)C3)cc1Cl | 32.3
41 | Cc1cccnc1CN1CCN(c2noc(-c3ccccc3)n2)CC1 | -13.2
42 | COc1cnc(CSc2nnc(C)s2)cc1OCC(=O)NC1CCCC1 | 43.3
43 | Cc1n[nH]c(C)c1Sc1ccccc1NC(=O)N1CCOCC(O)C1 (stereo unspecified) | 25.4
44 | Cc1cccc2nc(-c3nc4c([nH]3)CCCNC4=O)cn12 | -176
45 | O=C(C[C@@H]1COC[C@H]2CN(Cc3ccc(F)cc3)C[C@@H]12)N1CCCCO1 | -13.4
46 | Cc1ccc(CNC(=O)CN2CCN(CC(O)c3ccco3)CC2)cc1 (stereo unspecified) | -1.58
47 | Cc1cnn(C2CN(CC(=O)N(C)Cc3cccs3)C2)c1 | 52.2
48 | CN(CC(=O)N1CC(C)(C)[C@@](C)(O)C1)Cc1ccncc1 | 59.1

Row | SMILES | INHIBITION [%]
49 | CC(=O)N1N=C(c2ccco2)OC1C(=O)N(C)CCc1ccccc1 (stereo unspecified) | 24.3
50 | CCN(Cc1ccc2c(c1)OCCO2)C(=O)Cn1cccnc1=O | 37.9
51 | Cc1nn(C)c2c(NCCCn3cccn3)nc(C3CC3)nc12 | 42.4
52 | Cc1n[nH]c(C)c1CN(C)C(C(=O)O)c1c(F)cccc1OC(C)C (stereo unspecified) | 40.6
53 | COc1ccc(C2CCCCCN2CCCNS(C)(=O)=O)cc1 (stereo unspecified) | 0.914
54 | Cc1ncsc1CCN(C)C(=O)c1ccc(Cn2cnnn2)cc1 | -0.448
55 | COc1ccc(C(=O)N2CC[C@@H]3[C@H](CC2)N(C)CCS3(=O)=O)cc1 | -14.3
56 | O=C(NCc1nnc2n1CCC2)c1cn(-c2cccc(Br)c2)nn1 | 35.7
57 | c1cnc(N2CCCC3(CCN(CC4CCOC4)CC3)C2)nc1 (stereo unspecified) | -19.1
58 | CC(C)(C)c1nnc2n1C(C(=O)N1CCCC1)CC2 (stereo unspecified) | 21.7
59 | c1cc(CN2CCC3(CC2)COC(COCC2CC2)C3)ccn1 (stereo unspecified) | 1.9
60 | CSc1nccc(N2C[C@H]3CC[C@@H](C2)N(CC2CCC2)C3=O)n1 | 22.3
61 | O=C1Nc2ccccc2CN(CC2CCCC2)C12CCNC2 (stereo unspecified) | -44.5
62 | O=C(CCN1CCNCC1)N1CCC2(CC1)c1ccccc1CC2O (stereo unspecified) | 31.6
63 | CN1CCC(Nc2ccc(F)cc2OCC(F)(F)F)C1=O (stereo unspecified) | -0.378
64 | Cn1cc(Br)c(=O)c(NS(=O)(=O)c2ccc(Cl)cc2)c1 | -4.68
65 | CCCc1noc(CN2CCCC2c2noc(C3CC3)n2)n1 (stereo unspecified) | 40.9
66 | CN1CCOC(CNCCOc2cccc(C#N)c2)C1 (stereo unspecified) | 66.7
67 | COc1ccc2nnc(CCCC(=O)NCCc3ccccn3)n2n1 | 51.9
68 | Cc1ccsc1C(=O)N1C[C@@H](C(=O)O)[C@H](C(C)C)C1 | 24.4
69 | Cc1cnn(CC(C)NCc2cc(=O)n3cc(C)ccc3n2)c1 (stereo unspecified) | -16.1
70 | COc1ccsc1C(=O)N1CCCN(Cc2cscn2)CC1 | -51.5
71 | N#CCCN(CCN1CCOCC1)Cc1ccc(F)c(Br)c1 | 20.4
